The record followed here is PubChem BioAssay (NCI).

Common to all, as to experiment: NCI-60 one-dose screen, 48 h (100 = growth as untreated, 0 = no growth, -100 = all killed)
Holding throughout (conditions): 10 µM unless noted

For assay [1], the system named is DU-145 prostate.
In assay [2] the test system is K-562 leukemia.
Assay [3] deals with MALME-3M melanoma.
The subject of assay [4] is MDA-MB-231 breast.
Assay [5] has as its system RXF 393 renal.
Assay [6] has as its system SF-268 CNS.
Assay [7] has as its system SF-295 CNS.
Assay [8] deals with SF-539 CNS.
The test system of assay [9] is UACC-257 melanoma.
Assay [10] relates to M14 melanoma.
Assay [11] relates to HCT-15 colon.
Assay [12] has as its system HT29 colon.
Assay [13] deals with SNB-75 CNS.
In assay [14] the test system is SNB-19 CNS.
Assay [15] concerns U251 CNS.
Assay [16] deals with PC-3 prostate.
For assay [17], the system named is SK-MEL-5 melanoma.
The test system of assay [18] is UACC-62 melanoma.
The test system of assay [19] is LOX IMVI melanoma.
The subject of assay [20] is SK-MEL-28 melanoma.

Compounds without any hit were thinned out: in the full panel of roughly 83,000, 20% have a hit.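 Note: values are percent growth. 100 is the growth of untreated cells, values between 100 and 0 indicate rising inhibition; between -100 and 0 indicates cell death.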 A number with no mark means an inactive call. Calls of active or inactive are those of the source. How the source made its calls: active means growth percent below 10; inactive means the rest.

For `COc1ccc2[nH]cc(C3(c4c[nH]c5ccc(OC)cc45)C(=O)Nc4ccc(Cl)cc43)c2c1`, the growth is 66.9% in assay [1]; 6.2% (active) in assay [2]; 78.9% in [3]; 82.4% in assay [4]; 94.5% in assay [5]; 40.8% in assay [6]. Further, the growth in assay [7] is 59.6%; in assay [8] it was 74.8%; in assay [9], 86.5%; in [10], 73.8%; in [11], 69.1%; in assay [12], 44.9%. Further, the growth in assay [13] was 39.7%; in assay [14], 82.3%; in assay [15], 72.2%; in assay [16], 15%; in [17] it was 89.2%; in [18] it was 73%. Further, the results for the growth in assay [19] and in assay [20] were 45% and 95.3%, respectively.

For `Clc1ccc(-c2nc(-c3cccs3)no2)cc1`, the growth was 97.4% in assay [1]; 101% in [2]; 111% in assay [3]; 84.2% in [4]; 114% in assay [5]; 102% in [6]. Besides, the growth in [7] is 108%; in assay [8] it was 102%; in [9] it was 86.4%; in [10], 105%; in assay [11], 106%; in assay [12], 96%. Further, the growth in [13] is 88.6%; in assay [14], 105%; in assay [15], 84.6%; in assay [16], 84.4%; in [17] it was 87.9%; in assay [18], 88.1%. Further, the growth in assay [19] was 94.7%; in assay [20], 112%.

Turning to `COc1cc(C2CC(c3ccccc3)=NN2C=O)ccc1Oc1nc2c(c(=O)n(C)c(=O)n2C)n1C` (stereo not given), the growth was 59% in [1]; 74.3% in assay [2]; 77.9% in assay [3]; 71.9% in assay [4]; 90.9% in assay [5]; 56.3% in assay [6]. Moreover, the growth is 62.2% in [7]; 117% in [8]; -27.3% (active) in assay [9]; 69.9% in assay [10]; 87.9% in assay [11]; 69.9% in assay [12]. In addition, the growth in [13] is 92%; in assay [14], 61.9%; in assay [15] it was 86.5%; in assay [16], 72.8%; in assay [17] it was 59.2%; in [18] it was 86.2%. Besides, the growth in assay [19] was 55%; in [20] it was 95.1%.

`CC(=O)c1ccc(N2C(=O)c3ccc(Oc4ccccc4)cc3C2=O)cc1`: the growth is 103% in assay [1]; 119% in assay [2]; 106% in assay [3]; 113% in assay [4]; 112% in [5]; 100% in assay [6]. Also, the growth is 81.1% in assay [7]; 107% in assay [8]; 118% in assay [9]; 98.8% in assay [10]; 111% in assay [11]; 104% in assay [12]. Besides, the growth was 108% in assay [13]; 105% in assay [14]; 108% in assay [15]; 91.2% in assay [16]; 103% in assay [17]; 98.9% in assay [18]. For the same compound, the growth in assay [19] was 103%; in assay [20], 111%.

For the compound `O=C(c1ccccc1)c1cccc(C(Br)Br)c1`, the growth is 93.7% in [1]; 46.4% in assay [2]; 88.9% in assay [3]; 103% in assay [4]; 95.7% in assay [5]; 95.5% in assay [6]. Also, the growth in [7] is 76.2%; in assay [8] it was 95.2%; in assay [9], 105%; in [10], 72.1%; in assay [11], 73.4%; in [12] it was 63.5%. The growth in [13] was 73.9%; in [14] it was 83.6%; in [15], 88.9%; in [16], 91.8%; in assay [17], 74%; in assay [18], 81.1%. Also, the growth in [19] was 80.6%; in [20], 93.2%.

For `O=C(Nc1ccc(Cl)cc1)c1cc(-c2ccc(Cl)cc2)c2sc(=O)[nH]c2n1`, the growth in [1] was 16.5%; in assay [2] it was -12.8% (active); in [3], -13.8% (active); in [4] it was -30.9% (active); in assay [5] it was -3.38% (active); in assay [6], 14.1%. In addition, the growth is -12.5% (active) in [7]; 7.84% (active) in [8]; -24.9% (active) in assay [9]; 8.92% (active) in [10]; 7.94% (active) in assay [11]; -24% (active) in assay [12]. For the same compound, the growth in assay [13] was 10.5%; in assay [14], 8% (active); in [15] it was 0.838% (active); in assay [16], -13.5% (active); in assay [17], -19.6% (active); in assay [18] it was -14.7% (active). Moreover, the growth was 13.4% in assay [19] and 25.2% in assay [20].

As to `Cc1cc(C#Cc2ccc(C(C)(C)C)cc2)ccc1-n1c(/C=C/c2c(Cl)cccc2Cl)nc2ccccc2c1=O`, the growth in assay [1] was 110%; in assay [2], 101%; in assay [3], 116%; in assay [4] it was 122%; in assay [5], 127%; in assay [6], 96.8%. Besides, the growth in [7] is 97.9%; in assay [8], 106%; in assay [9], 110%; in assay [10], 106%; in assay [11] it was 90.9%; in assay [12], 93.2%. Also, the growth was 82% in assay [13]; 105% in [14]; 93.9% in assay [15]; 80.8% in assay [16]; 106% in [17]; 101% in [18]. Moreover, the growth in [19] was 87.3%; in assay [20], 126%.

As for `C=CCOC(=O)C1=C(C)NC2=C(C(=O)CC(C)(C)C2)C1c1ccc(OC)cc1` (stereo not given), the growth in assay [1] is 110%; in assay [2] it was 90.4%; in [3] it was 104%; in assay [4], 92.8%; in assay [5], 105%; in assay [6], 94.1%. Also, the growth in assay [7] was 105%; in assay [8], 108%; in [9] it was 96.2%; in assay [10], 96.8%; in assay [11], 105%; in assay [12], 102%. Besides, the growth in assay [13] is 81.2%; in assay [14], 92.2%; in [15], 103%; in assay [16], 88.3%; in assay [17] it was 108%; in assay [18], 81.1%. Moreover, the growth in assay [19] was 102%; in assay [20] it was 104%.
